Test results as given in PubChem BioAssay (EPA / NIEHS).
Calls of active or inactive are those of the source. The calls were made as follows: active = hit-call score of the fitted dose curve at least 0.9, where 1 is the maximum; inactive = score below 0.9.

Legend:
[1] = APR_HepG2_P-H2AX_72hr: Apredica 72-hour HepG2 Assay for H2AX Phosphorylation (AID 2282916); settings: imaging, actives raise or lower the signal;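 also: phospho-histone H2A.x immunostain intensity per cell marking DNA damage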
Procedure, shortened: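 HepG2 human liver cells were exposed for 72 hr to compounds at 0.39–200 uM (10 concentrations, duplicate per plate) in 0.5% v/v DMSO. Fixed, permeabilized cells were immunolabeled for phospho-histone H2A.x with Hoechst 33342 and imaged by HCS fluorescence; bidirectional fit versus DMSO.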

[2] = APR_HepG2_MitoMembPot_72hr: Apredica 72-hour HepG2 Assay for Mitochondrial Membrane Potential (AID 2282917); settings: imaging, actives raise or lower the signal
Procedure, shortened: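 HepG2 cells dosed 72 hr with compound at 0.39–200 uM in duplicate, 0.5% v/v DMSO final. Mitochondria stained with 250 nM MitoTracker Red CMXRos for 30 min before formaldehyde fixation, imaged by high-content fluorescence; bidirectional fit versus DMSO.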

[3] = APR_HepG2_MitoticArrest_72hr: Apredica 72-hour HepG2 Assay for Mitotic Arrest (AID 2282918); settings: high-content imaging, actives raise or lower the signal
Procedure, shortened: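 HepG2 cells were exposed for 72 hr to compound at 0.39–200 uM (10 concentrations, duplicate) in 0.5% v/v DMSO, fixed in 3.7% formaldehyde, immunostained for phospho-histone H3 with Hoechst 33342 and imaged by high-content fluorescence; bidirectional fits versus DMSO.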

[4] = APR_HepG2_MicrotubuleCSK_72hr: Apredica 72-hour HepG2 Assay for Microtubule CSK Stabilty (AID 2282919); settings: HepG2 microtubule cytoskeleton, high-content imaging, actives raise or lower the signal
Procedure, shortened: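 HepG2 cells were exposed 72 hr to compound at 0.39–200 uM in duplicate (0.5% DMSO final), then fixed and permeabilized. Alpha-tubulin immunofluorescence was imaged by high-content microscopy, with bidirectional fitting against DMSO and taxol as positive control.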

[5] = APR_HepG2_P-H2AX_24hr: Apredica 24-hour HepG2 Assay for H2AX Phosphorylation (AID 2282920); settings: high-content imaging, actives raise or lower the signal
Procedure, shortened: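 HepG2 human liver cells were exposed for 24 hr to compounds at 0.39–200 uM in duplicate, with 0.5% v/v DMSO final. Fixed cells were immunostained for phospho-histone H2A.x plus Hoechst 33342, imaged by HCS fluorescence, and fitted bidirectionally against DMSO.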

[6] = APR_HepG2_StressKinase_72hr: Apredica 72-hour HepG2 Assay for Stress Kinase (AID 2282921); settings: HepG2 stress kinase (phospho-c-Jun) imaging, actives raise or lower the signal
Procedure, shortened: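 Cells were exposed for 72 h to ten concentrations (0.39–200 uM, duplicate) at 0.5% v/v DMSO final, then fixed with 3.7% formaldehyde, permeabilized and immunostained for phospho-c-Jun (Cy3 secondary) with Hoechst nuclear counterstain.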

[7] = APR_HepG2_p53Act_72hr: Apredica 72-hour HepG2 Assay for p53 Activation (AID 2282923); settings: high-content imaging, actives raise or lower the signal;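 also: average cellular p53 protein immunofluorescence intensity in HepG2 cells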
Procedure, shortened: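 Cells were dosed for 72 hr with compounds at 0.39–200 uM in duplicate (final DMSO 0.5% v/v), then fixed in 3.7% formaldehyde, permeabilized with Triton X-100 and immunostained for p53 (Cy5) with Hoechst 33342 nuclear counterstain.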

[8] = APR_HepG2_MitoMass_72hr: Apredica 72-hour HepG2 Assay for Mitochondrial Mass (AID 2282924); settings: high-content imaging, actives raise or lower the signal;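 also: MitoTracker Red CMXRos stain intensity per cell imaged as mitochondrial mass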
Procedure, shortened: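 HepG2 cells dosed 72 hr at 0.39–200 uM (0.5% DMSO), in duplicate. MitoTracker Red CMXRos 250 nM loaded 30 min before formaldehyde fixation; high-content fluorescence imaging, bidirectional fit versus DMSO.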

[9] = ATG_CRE_CIS: Attagene CIS-FACTORIAL HepG2 Assay for human cAMP Responsive Element (CRE) binding protein 3 (AID 2282926); settings: HepG2 CRE cis-reporter, Attagene multiplexed mRNA; actives raise or lower the signal
Procedure, shortened: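 HepG2 cells transiently transfected with a multiplexed reporter library (CRE-driven unit among them) were dosed for 24 h. Reporter mRNA was quantified by RT-PCR, fluorescent labelling, HpaI digestion and capillary electrophoresis, with bidirectional fitting against DMSO baseline.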

[10] = target: CCAAT/enhancer-binding protein beta (Homo sapiens) (UniProt P17676); experiment: ATG_C_EBP_CIS: Attagene CIS-FACTORIAL HepG2 Assay for human CCAAT/Enhancer Binding Protein (C/EBP) beta (AID 2282927); settings: HepG2 Attagene cis-factorial transcription factor reporter; actives raise or lower the signal
CCAAT/enhancer-binding protein beta (Homo sapiens), sequence (P17676 whole entry, looked up): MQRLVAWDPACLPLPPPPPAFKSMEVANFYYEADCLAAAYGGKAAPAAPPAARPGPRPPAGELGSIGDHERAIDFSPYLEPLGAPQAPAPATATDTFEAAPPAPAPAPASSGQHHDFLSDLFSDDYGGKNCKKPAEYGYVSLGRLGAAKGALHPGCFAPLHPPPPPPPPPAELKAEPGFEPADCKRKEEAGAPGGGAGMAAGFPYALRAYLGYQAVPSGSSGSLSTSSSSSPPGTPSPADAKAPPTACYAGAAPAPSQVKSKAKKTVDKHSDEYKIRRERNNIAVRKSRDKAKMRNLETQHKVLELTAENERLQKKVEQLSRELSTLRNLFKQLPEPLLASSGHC
Procedure, shortened: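 Transiently transfected HepG2 (MRTU library, endogenous TF-driven promoters); 24 h dosing; total RNA → oligo(dT) RT → PCR → 6-FAM primer extension → HpaI digest → CE; fit bidirectionally vs DMSO.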

[11] = ATG_CMV_CIS: Attagene CIS-FACTORIAL HepG2 Assay for human CMV (Internal Marker) (AID 2282928); settings: HepG2 CMV promoter reporter, transcription factor profiling; actives raise or lower the signal;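 also: endpoint acts as a background internal control marker rather than a target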
Procedure, shortened: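 HepG2 cells transiently transfected with multiple cis-regulated reporter units; 24 h compound exposure. Reporter mRNA quantified by RT-PCR, 6-FAM primer-extension labeling, HpaI digestion and capillary electrophoresis; bidirectional fitting against DMSO baseline.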

[12] = ATG_DR4_LXR_CIS: Attagene CIS-FACTORIAL HepG2 Assay for human Liver X Receptor (LXR), DR4 submotif (AID 2282929); settings: HepG2 Attagene DR4 cis-reporter, mRNA transcription; actives raise or lower the signal
Procedure, shortened: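 Fluorescence intensity of labelled reporter cDNA fragments, separated by capillary electrophoresis, gives the signal. HepG2 cells bearing cis-regulated reporter constructs were treated 24 h; activity fitted bidirectionally relative to DMSO negative control.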

[13] = target: Aryl hydrocarbon receptor (Homo sapiens) (UniProt P35869); experiment: ATG_Ahr_CIS: Attagene CIS-FACTORIAL HepG2 Assay for human Aryl Hydrocarbon Receptor (Ahr) (AID 2282930); settings: HepG2 AhR cis-factorial reporter transcription; actives raise or lower the signal
Aryl hydrocarbon receptor (Homo sapiens), sequence (P35869 whole entry, looked up): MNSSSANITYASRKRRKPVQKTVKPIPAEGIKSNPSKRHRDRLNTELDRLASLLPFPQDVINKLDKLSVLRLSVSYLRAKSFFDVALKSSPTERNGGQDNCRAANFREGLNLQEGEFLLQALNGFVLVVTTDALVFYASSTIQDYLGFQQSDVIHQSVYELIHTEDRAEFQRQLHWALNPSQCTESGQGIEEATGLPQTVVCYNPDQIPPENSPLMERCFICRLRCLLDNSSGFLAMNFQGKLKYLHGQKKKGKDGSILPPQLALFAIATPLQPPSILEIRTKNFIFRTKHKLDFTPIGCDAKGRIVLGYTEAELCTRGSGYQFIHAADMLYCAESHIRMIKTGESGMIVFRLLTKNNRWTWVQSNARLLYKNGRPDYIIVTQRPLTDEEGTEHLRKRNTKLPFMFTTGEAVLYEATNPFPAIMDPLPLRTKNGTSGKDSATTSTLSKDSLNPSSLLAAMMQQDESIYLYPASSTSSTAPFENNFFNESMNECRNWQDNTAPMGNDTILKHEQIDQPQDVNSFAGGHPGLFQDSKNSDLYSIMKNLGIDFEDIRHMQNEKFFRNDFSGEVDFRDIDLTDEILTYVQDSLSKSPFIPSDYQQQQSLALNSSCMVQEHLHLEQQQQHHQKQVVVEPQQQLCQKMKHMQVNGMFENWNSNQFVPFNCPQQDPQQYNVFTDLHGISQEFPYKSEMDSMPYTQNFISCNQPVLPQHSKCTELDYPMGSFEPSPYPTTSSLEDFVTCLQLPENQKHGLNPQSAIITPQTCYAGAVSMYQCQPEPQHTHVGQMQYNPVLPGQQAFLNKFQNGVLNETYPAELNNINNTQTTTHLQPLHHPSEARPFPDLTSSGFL
Procedure, shortened: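 Read-out: reporter mRNA quantified by RT-PCR with fluorescent primer extension and capillary electrophoresis. Human HepG2 liver cells carried transfected cis-promoter reporter units and were exposed to chemical for 24 h; gain or loss fitted relative to DMSO.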

[14] = ATG_AP_1_CIS: Attagene CIS-FACTORIAL HepG2 Assay for human Activator Protein 1 (AP-1) (AID 2282931); settings: HepG2 Attagene cis-factorial AP-1 reporter mRNA; actives raise or lower the signal
Procedure, shortened: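 Multiplexed HepG2 reporter assay, 24 h dosing. mRNA induction detected by RT-PCR plus capillary electrophoresis. Activity fitted in both directions against DMSO.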

[15] = ATG_AP_2_CIS: Attagene CIS-FACTORIAL HepG2 Assay for human Activator Protein 2 (AP-2) (AID 2282932); settings: HepG2 AP-2 cis-reporter, Attagene transcription factor profiling; actives raise or lower the signal
Procedure, shortened: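 Multiplexed mRNA reporter assay in HepG2: cis-regulated units report endogenous factor activity after 24 h treatment. Fluorescence from capillary electrophoresis of RT-PCR products gives the signal, with DMSO as baseline.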

[16] = target: Transcription factor E2F1 (Homo sapiens) (UniProt Q01094); experiment: ATG_E2F_CIS: Attagene CIS-FACTORIAL HepG2 Assay for human E2F Transcription Factor 1 (AID 2282935); settings: HepG2 Attagene cis-reporter, E2F reporter RNA transcripts; actives raise or lower the signal
Transcription factor E2F1 (Homo sapiens), sequence (Q01094 whole entry, looked up): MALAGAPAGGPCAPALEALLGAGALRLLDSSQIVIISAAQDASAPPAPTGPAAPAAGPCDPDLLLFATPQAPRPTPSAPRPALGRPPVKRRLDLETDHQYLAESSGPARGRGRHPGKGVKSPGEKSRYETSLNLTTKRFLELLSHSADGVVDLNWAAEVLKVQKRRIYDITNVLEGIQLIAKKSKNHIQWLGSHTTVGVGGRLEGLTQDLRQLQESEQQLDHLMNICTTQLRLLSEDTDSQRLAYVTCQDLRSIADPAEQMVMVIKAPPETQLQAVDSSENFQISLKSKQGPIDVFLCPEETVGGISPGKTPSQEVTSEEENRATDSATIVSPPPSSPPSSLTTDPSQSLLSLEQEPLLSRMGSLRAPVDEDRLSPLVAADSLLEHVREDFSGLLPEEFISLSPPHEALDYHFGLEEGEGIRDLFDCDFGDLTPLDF
Procedure, shortened: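 Measures reporter transcript levels via RT-PCR with capillary electrophoresis detection in HepG2 cells harboring cis-regulated reporter units; 24 h post-dose; bidirectional curve fitting with DMSO as baseline.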

[17] = APR_HepG2_NuclearSize_72hr: Apredica 72-hour HepG2 Assay for Nuclear Size (AID 2282925); settings: high-content imaging, actives raise or lower the signal
Procedure, shortened: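 HepG2 cells dosed 72 h at 0.39–200 uM (10 concentrations, duplicate) in 0.5% v/v DMSO final. Fixed, Hoechst 33342-stained nuclei imaged; nuclear diameter measured by automated image analysis. Bidirectional fit versus DMSO.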

[18] = target: Retinoic acid receptor alpha (Homo sapiens) (UniProt P10276); experiment: ATG_DR5_RAR_CIS: Attagene CIS-FACTORIAL HepG2 Assay for human Retinoic Acid Receptor Alpha (RARE), DR5 submotif (AID 2282934); settings: HepG2 Attagene cis-factorial RARE DR5 reporter, mRNA; actives raise or lower the signal
Retinoic acid receptor alpha (Homo sapiens), sequence (P10276 whole entry, looked up): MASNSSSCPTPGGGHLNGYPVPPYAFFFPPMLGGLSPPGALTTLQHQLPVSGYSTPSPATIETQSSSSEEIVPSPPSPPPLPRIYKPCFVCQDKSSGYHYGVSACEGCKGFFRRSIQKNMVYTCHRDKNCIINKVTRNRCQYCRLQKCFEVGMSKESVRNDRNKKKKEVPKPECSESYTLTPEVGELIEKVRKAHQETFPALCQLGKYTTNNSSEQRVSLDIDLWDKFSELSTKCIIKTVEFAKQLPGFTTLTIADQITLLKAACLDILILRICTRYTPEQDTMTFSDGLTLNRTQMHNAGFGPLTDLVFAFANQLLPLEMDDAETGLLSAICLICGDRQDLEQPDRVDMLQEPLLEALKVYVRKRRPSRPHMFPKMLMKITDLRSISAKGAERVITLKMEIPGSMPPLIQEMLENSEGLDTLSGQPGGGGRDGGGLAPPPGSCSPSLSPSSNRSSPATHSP
Procedure, shortened: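 Read-out: DR5-driven reporter transcript measured by RT-PCR, 6-FAM primer extension, HpaI digest and capillary electrophoresis. Human HepG2 liver cells carry transiently transfected cis-element reporter constructs; dosing lasts 24 h. Gain or loss of signal fitted against DMSO baseline.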

[19] = ATG_BRE_CIS: Attagene CIS-FACTORIAL HepG2 Assay for human Bone Morphogenetic Protein (BMP) Response Element (BRE) (AID 2282933); settings: HepG2 BMP response element reporter, Attagene transcription factor profiling; actives raise or lower the signal
Procedure, shortened: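 Read-out: reporter mRNA induction quantified by RT-PCR and capillary electrophoresis after 24 h chemical exposure of transfected HepG2 cells. Endogenous factor activity on the BMP response element; gain or loss fitted against DMSO baseline.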

Measured: AC50

CC(C)[C@H](C(=O)O[C@H](C#N)c1cccc(Oc2ccccc2)c1)c1ccc(Cl)cc1
active: [12] 13.9 µM
not listed: [17] | [18] | [19]
inactive: all other assays above

CC(=NC#N)N(C)Cc1ccc(Cl)nc1
not listed: [19]
inactive: all other assays above

CN(C)NC(=O)CCC(=O)O
not listed: [19]
inactive: all other assays above

CNC(=O)Oc1cccc2c1OC(C)(C)O2
active: [1] 97 µM | [5] 99.4 µM | [8] 56.7 µM | [9] 50 µM | [10] 19.3 µM | [11] 35.9 µM | [14] 61 µM
not listed: [18] | [19]
inactive: all other assays above

S=C1NCCN1
not listed: [17]
inactive: all other assays above

CC(C1CC1)C(O)(Cn1cncn1)c1ccc(Cl)cc1 (stereo not given)
active: [12] 11.3 µM
not listed: [17] | [19]
inactive: all other assays above

CCOP(=S)(OCC)Oc1ccc([N+](=O)[O-])cc1
active: [10] 13.5 µM | [13] 30.9 µM | [14] 82.6 µM
not listed: [19]
inactive: all other assays above

Cc1ccn2nc(S(=O)(=O)Nc3c(F)cccc3F)nc2n1
not listed: [7] | [17] | [19]
inactive: all other assays above

CCOP(=S)(OCC)Oc1cc(C)nc(C(C)C)n1
active: [11] 29.8 µM | [12] 50 µM | [13] 16.3 µM
not listed: [18] | [19]
inactive: all other assays above

COP(=O)(NC(C)=O)SC (stereo not given)
not listed: [17] | [18] | [19]
inactive: all other assays above

COP(=O)(OC)SCn1c(=O)oc2cc(Cl)cnc21
active: [1] 53.8 µM | [3] 68.3 µM | [4] 56.3 µM | [6] 26.3 µM | [9] 18.1 µM | [12] 10.4 µM
not listed: [18] | [19]
inactive: all other assays above

CCc1cccc(C)c1N(C(=O)CCl)C(C)COC (stereo not given)
active: [1] 87.6 µM | [3] 82.6 µM | [4] 62.4 µM | [12] 32.1 µM | [14] 9.57 µM
not listed: [17] | [19]
inactive: all other assays above
